# Where “and” joins values, the source holds several entries; their conditions need not be identical. Identical values can stand only once. Results filed as inconclusive are left out. Calls of active or inactive are those of the source. The calls were made as follows: active = hit-call score of the fitted dose curve at least 0.9, where 1 is the maximum; inconclusive = response in the unintended direction; inactive = score below 0.9.
# Key:
# [1] = target: D(1A) dopamine receptor (Homo sapiens) (UniProt P21728); assay: NVS_GPCR_hDRD1: NovaScreen (NVS) G Protein-Coupled Receptor Assay for human Dopamine Receptor D1 (DRD1) (AID 2283269)
# Method in brief: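 Extracted HEK293 DRD1 is incubated 1 h with compound and a tritiated or iodinated radioligand, then filtered and counted. Screening runs 25 uM in duplicate with on-plate positive and negative controls.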
# [2] = target: guinea pig Opioid, Kappa 1 Receptor (OpiateK), OPRK1 (gene 100135587) (UniProt P41144); assay: NVS_GPCR_gOpiateK: NovaScreen (NVS) G Protein-Coupled Receptor Assay for guinea pig Opioid, Kappa 1 Receptor (OpiateK) (AID 2283252);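 also: radioligand displacement from kappa opioid receptor in guinea pig cerebellar membranes; active means reduced radioligand binding relative to DMSO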
# Method in brief: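 Radioligand competition binding using guinea pig cerebellum membrane fraction; 2 h exposure; filter radiodetection. Single concentration 25 uM (duplicate), follow-up concentration-response for actives.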
# [3] = target: human Adenosine A2a Receptor (AdoRA2a), ADORA2A (gene 135) (UniProt P29274); assay: NVS_GPCR_hAdoRA2a: NovaScreen (NVS) G Protein-Coupled Receptor Assay for human Adenosine A2a Receptor (AdoRA2a) (AID 2283256)
# Method in brief: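 Compounds screened in duplicate at 25 uM, with actives followed up in concentration series, for displacement of a radioligand from HEK293-derived receptor protein. Bound counts read by filter scintillation at 1.5 hours, DMSO as baseline.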
# [4] = system: bovine Histamine 1 Receptor (H1), gene 281231; assay: NVS_GPCR_bH1: NovaScreen (NVS) G Protein-Coupled Receptor Assay for bovine Histamine 1 Receptor (H1) (AID 2283246)
# Method in brief: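 Hits from a 25 uM duplicate primary screen were retested in concentration series (top 50 uM); binding measured as scintillation-counted displacement of radioligand from bovine cerebellar membranes after 1 h, normalised to DMSO.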
# [5] = system: guinea pig Muscarinic, Peripheral (Mperiperal) Receptor, Non-selective Binding, gene 100379235; assay: NVS_GPCR_gMPeripheral_NonSelective: NovaScreen (NVS) G Protein-Coupled Receptor Assay for guinea pig Muscarinic, Peripheral (Mperiperal) Receptor, Non-selective Binding (AID 2283250)
# Method in brief: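 Screened in duplicate at 25 uM, hits retested in concentration series to 50 uM max, using bladder membrane radioligand displacement from guinea pig. Filtration and scintillation counting 1 h post-dose, fitted relative to DMSO.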
# [6] = target: guinea pig Leukotriene D4 Receptor (LTD4), CYSLTR1 (gene 100135514) (UniProt Q2NNR5); assay: NVS_GPCR_gLTD4: NovaScreen (NVS) G Protein-Coupled Receptor Assay for guinea pig Leukotriene D4 Receptor (LTD4) (AID 2283248)
# Method in brief: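 Guinea pig lung membrane preparation; bound radioligand measured by filter scintillation after 1 h, loss of signal versus DMSO marking displacement. Compounds tested at 25 uM in duplicate, hits retested to max 50 uM.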
# [7] = target: human Adenosine A1 Receptor (AdoRA1), ADORA1 (gene 134) (UniProt P30542); assay: NVS_GPCR_hAdoRA1: NovaScreen (NVS) G Protein-Coupled Receptor Assay for human Adenosine A1 Receptor (AdoRA1) (AID 2283254)
# Method in brief: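 Each chemical is first tested twice at 25 uM, actives later in dilution series, against a radioligand bound to human cortex membranes; after 1 h, filter-retained counts are compared with DMSO controls, lower signal indicating displacement.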
# [8] = target: human Serotonin, 5-Hydroxytryptamine Receptor 5A (5HT5A), HTR5A (gene 3361) (UniProt P47898); assay: NVS_GPCR_h5HT5A: NovaScreen (NVS) G Protein-Coupled Receptor Assay for human Serotonin, 5-Hydroxytryptamine Receptor 5A (5HT5A) (AID 2283251)
# Method in brief: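 Membranes from HEK293 cells, radioligand binding read by filtration and scintillation after 1 h. Single-concentration duplicate testing at 25 uM, then concentration-response for actives; positive-direction fitting relative to DMSO.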
# [9] = target: human Serotonin, 5-Hydroxytryptamine Receptor 6 (5HT6), HTR6 (gene 3362) (UniProt P50406); assay: NVS_GPCR_h5HT6: NovaScreen (NVS) G Protein-Coupled Receptor Assay for human Serotonin, 5-Hydroxytryptamine Receptor 6 (5HT6) (AID 2283253)
# Method in brief: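 Filter scintillation counting of radioligand displacement from HEK293-expressed 5HT6, 1 hour post-dose, with loss of signal relative to DMSO. Single 25 uM duplicates first, with concentration series for confirmation.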
# [10] = target: human Serotonin, 5-Hydroxytryptamine Receptor 7 (5HT7), HTR7 (gene 3363) (UniProt P34969); assay: NVS_GPCR_h5HT7: NovaScreen (NVS) G Protein-Coupled Receptor Assay for human Serotonin, 5-Hydroxytryptamine Receptor 7 (5HT7) (AID 2283255);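 also: hits reduce specific radioligand binding relative to DMSO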
# Method in brief: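 Filter-bound radioactivity counted after 1 h, with loss of specific radioligand binding fitted against DMSO. Membrane protein came from CHO cells expressing human 5HT7. Chemicals were tested first at 25 uM in duplicate, then in concentration series if active.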
# [11] = target: human Dopamine Receptor D4.4 (DRD4.4), DRD4 (gene 1815) (UniProt P21917); assay: NVS_GPCR_hDRD4.4: NovaScreen (NVS) G Protein-Coupled Receptor Assay for human Dopamine Receptor D4.4 (DRD4.4) (AID 2283264)
# Method in brief: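 Filter-binding assay with a tritiated or iodinated ligand, cell-free receptor prepared from CHO, 1 hour. Loss of bound radioactivity versus DMSO; single 25 uM duplicate screen, then concentration-response for actives.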
# [12] = target: human Endothelin Receptor Type A (ETA), EDNRA (gene 1909) (UniProt P25101); assay: NVS_GPCR_hETA: NovaScreen (NVS) G Protein-Coupled Receptor Assay for human Endothelin Receptor Type A (ETA) (AID 2283265)
# Method in brief: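 Binding of radioligand to membrane protein extracted from SH-SY5Y cells was read by filtration and scintillation after 3 h. Compounds were screened at 25 uM in duplicate, with hits followed up in singleton concentration series to 50 uM.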
# [13] = system: guinea pig Leukotriene B4 Receptor (LTB4), gene 100379538; assay: NVS_GPCR_gLTB4: NovaScreen (NVS) G Protein-Coupled Receptor Assay for guinea pig Leukotriene B4 Receptor (LTB4) (AID 2283247)
# Method in brief: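 Membranes from guinea pig spleen incubated 2 h with radioligand and compound; bound counts measured by filtration and scintillation. Screened first at 25 uM in duplicate, then actives titrated to a 50 uM top concentration relative to DMSO.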
# [14] = target: human Adrenergic, Alpha 2c Receptor (Adra2C), ADRA2C (gene 152) (UniProt P18825); assay: NVS_GPCR_hAdra2C: NovaScreen (NVS) G Protein-Coupled Receptor Assay for human Adrenergic, Alpha 2c Receptor (Adra2C) (AID 2283259)
# Method in brief: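 Screened first in duplicate at 25 uM, with actives then run as concentration series. Membranes from Sf9 cells were exposed for 1 h, and displacement of radioligand was counted after filtration, using DMSO as baseline.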
# [15] = target: human Histamine 1 Receptor (H1), HRH1 (gene 3269) (UniProt P35367); assay: NVS_GPCR_hH1: NovaScreen (NVS) G Protein-Coupled Receptor Assay for human Histamine 1 Receptor (H1) (AID 2283268)
# Method in brief: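 Filter-based scintillation detection of radioligand binding to human H1, 1 h incubation; chemicals screened in duplicate at 25 uM, then concentration-response; signal loss relative to DMSO taken as activity.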
# [16] = target: human Adrenergic, Beta 3 Receptor (Adrb3), ADRB3 (gene 155) (UniProt P13945); assay: NVS_GPCR_hAdrb3: NovaScreen (NVS) G Protein-Coupled Receptor Assay for human Adrenergic, Beta 3 Receptor (Adrb3) (AID 2283262)
# Method in brief: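 A cell-free filter binding assay read by scintillation counting, with displacement of a specific radioligand measured after 1 hour. The receptor source was SK-N-MC extracts (cells pretreated with isoproterenol and 8-bromo-cAMP). Compounds were first tested at 25 uM in duplicate and then in concentration series.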
# [17] = target: human Adrenergic, Alpha 2A Receptor (Adra2A), ADRA2A (gene 150) (UniProt P08913); assay: NVS_GPCR_hAdra2A: NovaScreen (NVS) G Protein-Coupled Receptor Assay for human Adrenergic, Alpha 2A Receptor (Adra2A) (AID 2283257)
# Method in brief: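 Displacement of a specific radioligand from HT29 membrane protein was counted by filter scintillation after 1 h. Compounds were screened in duplicate at 25 uM, and actives were retested in concentration series. Fitting was positive-direction against DMSO.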
# [18] = target: human Adrenergic, Beta 1 Receptor (Adrb1), ADRB1 (gene 153) (UniProt P08588); assay: NVS_GPCR_hAdrb1: NovaScreen (NVS) G Protein-Coupled Receptor Assay for human Adrenergic, Beta 1 Receptor (Adrb1) (AID 2283258)
# Method in brief: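 Membranes/protein extracted from human neuroepithelioma cells, radioligand competition binding read by filtration and scintillation 2 h post-dose. Single 25 uM duplicate screen, then concentration-response follow-up; DMSO as negative control.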
# [19] = target: Beta-2 adrenergic receptor (Homo sapiens) (UniProt P07550); assay: NVS_GPCR_hAdrb2: NovaScreen (NVS) G Protein-Coupled Receptor Assay for human Adrenergic, Beta 2 Receptor (Adrb2) (AID 2283261)
# Method in brief: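 Compounds screened in duplicate at 25 uM, then actives in concentration series. Human beta-2 receptor from CHO material, cell-free; radioligand displacement after 1 h measured by filtration and scintillation against DMSO baseline.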
# [20] = target: human Dopamine Receptor D2 (DRD2), DRD2 (gene 1813) (UniProt P14416); assay: NVS_GPCR_hDRD2s: NovaScreen (NVS) G Protein-Coupled Receptor Assay for human Dopamine Receptor D2 (DRD2) (AID 2283266)
# Method in brief: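 Test compound (25 uM, duplicate in the primary screen; concentration series at follow-up) competed with radioligand for human DRD2 in CHO-derived membrane protein. Filter-based scintillation counting was done 1.5 hours after dosing, with loss of signal analysed against DMSO.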
# Chain of human Serotonin, 5-Hydroxytryptamine Receptor 7 (5HT7), HTR7 (gene 3363) (P34969 whole entry, looked up): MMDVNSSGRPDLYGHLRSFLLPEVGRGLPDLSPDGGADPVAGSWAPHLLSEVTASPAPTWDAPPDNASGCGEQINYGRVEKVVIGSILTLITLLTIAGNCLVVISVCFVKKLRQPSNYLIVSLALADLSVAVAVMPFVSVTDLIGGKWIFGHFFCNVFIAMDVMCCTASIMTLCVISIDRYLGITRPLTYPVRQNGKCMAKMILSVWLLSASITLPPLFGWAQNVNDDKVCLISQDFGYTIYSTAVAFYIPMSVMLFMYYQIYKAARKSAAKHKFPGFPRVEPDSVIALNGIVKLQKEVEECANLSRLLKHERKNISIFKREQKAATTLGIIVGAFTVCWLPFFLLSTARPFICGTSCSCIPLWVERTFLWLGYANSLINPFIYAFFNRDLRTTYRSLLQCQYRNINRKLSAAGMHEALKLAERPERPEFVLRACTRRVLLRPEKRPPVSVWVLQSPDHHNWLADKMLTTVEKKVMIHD
# Chain of human Serotonin, 5-Hydroxytryptamine Receptor 5A (5HT5A), HTR5A (gene 3361) (P47898 whole entry, looked up): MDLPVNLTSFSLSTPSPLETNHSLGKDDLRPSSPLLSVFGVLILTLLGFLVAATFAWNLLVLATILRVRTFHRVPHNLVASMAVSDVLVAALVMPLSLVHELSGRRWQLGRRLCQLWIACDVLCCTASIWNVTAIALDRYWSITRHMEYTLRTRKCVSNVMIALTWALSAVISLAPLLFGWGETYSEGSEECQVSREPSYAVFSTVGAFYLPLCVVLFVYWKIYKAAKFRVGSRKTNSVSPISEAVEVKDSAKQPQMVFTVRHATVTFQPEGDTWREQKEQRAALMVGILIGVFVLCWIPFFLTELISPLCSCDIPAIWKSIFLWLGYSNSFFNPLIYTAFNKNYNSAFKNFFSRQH
# Chain of human Adrenergic, Alpha 2c Receptor (Adra2C), ADRA2C (gene 152) (P18825 whole entry, looked up): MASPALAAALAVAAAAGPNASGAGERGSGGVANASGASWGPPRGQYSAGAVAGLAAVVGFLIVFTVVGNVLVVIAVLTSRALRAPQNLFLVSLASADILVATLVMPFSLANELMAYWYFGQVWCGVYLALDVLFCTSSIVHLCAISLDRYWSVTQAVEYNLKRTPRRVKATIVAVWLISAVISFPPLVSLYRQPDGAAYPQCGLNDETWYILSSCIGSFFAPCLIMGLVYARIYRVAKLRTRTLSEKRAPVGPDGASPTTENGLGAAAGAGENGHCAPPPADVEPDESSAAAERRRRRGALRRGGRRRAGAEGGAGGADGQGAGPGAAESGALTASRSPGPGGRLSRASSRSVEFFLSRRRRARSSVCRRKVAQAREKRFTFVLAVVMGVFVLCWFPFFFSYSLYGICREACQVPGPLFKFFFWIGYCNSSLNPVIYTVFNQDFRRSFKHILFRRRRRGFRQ
# Chain of guinea pig Leukotriene D4 Receptor (LTD4), CYSLTR1 (gene 100135514) (Q2NNR5 whole entry, looked up): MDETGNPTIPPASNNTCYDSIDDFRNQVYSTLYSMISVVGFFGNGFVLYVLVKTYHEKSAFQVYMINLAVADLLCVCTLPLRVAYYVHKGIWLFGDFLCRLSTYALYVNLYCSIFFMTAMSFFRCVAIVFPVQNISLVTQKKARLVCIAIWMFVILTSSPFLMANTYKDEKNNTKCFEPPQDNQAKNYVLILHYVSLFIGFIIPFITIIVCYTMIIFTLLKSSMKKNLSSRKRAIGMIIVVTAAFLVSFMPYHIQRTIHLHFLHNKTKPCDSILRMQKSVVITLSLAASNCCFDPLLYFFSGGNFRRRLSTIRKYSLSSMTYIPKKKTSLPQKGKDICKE
# Chain of human Adenosine A1 Receptor (AdoRA1), ADORA1 (gene 134) (P30542 whole entry, looked up): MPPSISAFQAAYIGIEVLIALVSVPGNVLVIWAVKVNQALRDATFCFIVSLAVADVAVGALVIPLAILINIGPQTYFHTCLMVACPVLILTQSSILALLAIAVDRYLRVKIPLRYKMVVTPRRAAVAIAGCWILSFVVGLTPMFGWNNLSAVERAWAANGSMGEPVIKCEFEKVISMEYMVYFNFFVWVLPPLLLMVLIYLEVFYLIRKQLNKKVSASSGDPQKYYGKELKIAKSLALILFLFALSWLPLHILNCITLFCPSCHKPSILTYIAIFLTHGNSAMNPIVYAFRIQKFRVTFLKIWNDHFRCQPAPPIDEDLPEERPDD
# Chain of D(1A) dopamine receptor (Homo sapiens) (P21728 whole entry, looked up): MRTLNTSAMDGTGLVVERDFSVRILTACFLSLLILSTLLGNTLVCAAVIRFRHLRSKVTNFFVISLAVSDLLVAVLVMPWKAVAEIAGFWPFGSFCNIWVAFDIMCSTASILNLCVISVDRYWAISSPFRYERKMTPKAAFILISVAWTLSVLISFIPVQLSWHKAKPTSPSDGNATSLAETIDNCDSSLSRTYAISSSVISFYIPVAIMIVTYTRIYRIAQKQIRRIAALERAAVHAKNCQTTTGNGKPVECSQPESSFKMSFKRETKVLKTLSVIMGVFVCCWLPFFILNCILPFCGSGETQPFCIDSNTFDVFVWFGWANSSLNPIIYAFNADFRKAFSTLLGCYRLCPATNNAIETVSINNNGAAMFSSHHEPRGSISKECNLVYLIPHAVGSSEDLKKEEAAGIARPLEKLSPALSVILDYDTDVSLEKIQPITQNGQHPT
# Chain of guinea pig Opioid, Kappa 1 Receptor (OpiateK), OPRK1 (gene 100135587) (P41144 whole entry, looked up): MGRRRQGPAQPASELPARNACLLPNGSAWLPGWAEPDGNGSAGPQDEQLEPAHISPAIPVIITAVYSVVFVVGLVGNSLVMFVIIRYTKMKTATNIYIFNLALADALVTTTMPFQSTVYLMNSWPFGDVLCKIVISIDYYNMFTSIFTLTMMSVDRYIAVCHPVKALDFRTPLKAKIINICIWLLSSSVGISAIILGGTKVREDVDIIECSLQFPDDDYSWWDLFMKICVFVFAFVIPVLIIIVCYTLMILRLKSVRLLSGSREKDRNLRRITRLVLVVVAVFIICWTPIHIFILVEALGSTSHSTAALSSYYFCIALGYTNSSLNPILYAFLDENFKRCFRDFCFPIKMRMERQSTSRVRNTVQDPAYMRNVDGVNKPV
# Chain of human Dopamine Receptor D4.4 (DRD4.4), DRD4 (gene 1815) (P21917 whole entry, looked up): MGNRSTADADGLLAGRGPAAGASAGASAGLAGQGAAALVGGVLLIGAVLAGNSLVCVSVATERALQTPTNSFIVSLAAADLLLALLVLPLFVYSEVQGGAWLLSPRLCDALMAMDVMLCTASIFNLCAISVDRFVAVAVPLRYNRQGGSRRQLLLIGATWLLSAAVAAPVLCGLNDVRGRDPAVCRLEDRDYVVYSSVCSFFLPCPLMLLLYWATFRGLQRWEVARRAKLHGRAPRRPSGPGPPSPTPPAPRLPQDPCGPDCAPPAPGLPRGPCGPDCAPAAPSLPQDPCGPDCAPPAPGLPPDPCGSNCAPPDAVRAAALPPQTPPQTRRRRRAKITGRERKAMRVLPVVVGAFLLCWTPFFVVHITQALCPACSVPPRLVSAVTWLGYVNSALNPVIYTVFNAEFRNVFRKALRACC
# Chain of human Dopamine Receptor D2 (DRD2), DRD2 (gene 1813) (P14416 whole entry, looked up): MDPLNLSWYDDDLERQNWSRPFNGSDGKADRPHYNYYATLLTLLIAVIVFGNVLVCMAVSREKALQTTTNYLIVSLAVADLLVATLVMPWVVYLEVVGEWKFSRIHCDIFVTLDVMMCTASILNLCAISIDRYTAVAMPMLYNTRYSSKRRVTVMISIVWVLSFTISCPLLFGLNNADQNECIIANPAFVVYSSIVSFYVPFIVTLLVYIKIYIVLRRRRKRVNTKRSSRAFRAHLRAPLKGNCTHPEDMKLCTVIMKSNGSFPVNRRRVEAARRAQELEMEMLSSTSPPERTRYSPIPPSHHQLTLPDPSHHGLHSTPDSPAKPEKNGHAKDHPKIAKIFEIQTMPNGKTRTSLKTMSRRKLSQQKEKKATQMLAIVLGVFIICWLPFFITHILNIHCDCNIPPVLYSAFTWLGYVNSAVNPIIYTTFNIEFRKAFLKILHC
# Chain of human Serotonin, 5-Hydroxytryptamine Receptor 6 (5HT6), HTR6 (gene 3362) (P50406 whole entry, looked up): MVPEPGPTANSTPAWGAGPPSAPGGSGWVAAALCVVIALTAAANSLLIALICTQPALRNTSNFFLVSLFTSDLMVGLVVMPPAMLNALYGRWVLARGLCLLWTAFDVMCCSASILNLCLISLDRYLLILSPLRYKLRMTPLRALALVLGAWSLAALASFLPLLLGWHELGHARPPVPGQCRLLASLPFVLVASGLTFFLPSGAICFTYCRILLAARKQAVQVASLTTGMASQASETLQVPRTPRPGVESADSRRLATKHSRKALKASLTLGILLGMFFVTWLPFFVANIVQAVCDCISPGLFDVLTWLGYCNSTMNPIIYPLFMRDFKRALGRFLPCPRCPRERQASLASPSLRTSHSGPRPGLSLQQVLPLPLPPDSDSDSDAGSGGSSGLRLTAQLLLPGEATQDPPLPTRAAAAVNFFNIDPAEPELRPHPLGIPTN
# Chain of human Adenosine A2a Receptor (AdoRA2a), ADORA2A (gene 135) (P29274 whole entry, looked up): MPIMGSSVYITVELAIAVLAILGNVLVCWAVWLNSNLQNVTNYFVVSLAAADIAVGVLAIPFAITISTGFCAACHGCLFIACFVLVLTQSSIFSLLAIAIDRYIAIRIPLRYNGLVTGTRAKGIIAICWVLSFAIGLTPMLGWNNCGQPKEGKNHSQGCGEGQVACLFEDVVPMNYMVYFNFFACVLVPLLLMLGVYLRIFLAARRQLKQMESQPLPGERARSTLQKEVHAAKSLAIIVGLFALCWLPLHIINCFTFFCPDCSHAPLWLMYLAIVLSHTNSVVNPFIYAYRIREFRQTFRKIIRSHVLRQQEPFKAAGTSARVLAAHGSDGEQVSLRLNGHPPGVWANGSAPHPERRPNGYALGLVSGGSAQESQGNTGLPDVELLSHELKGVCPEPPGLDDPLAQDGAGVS
# Chain of human Adrenergic, Beta 3 Receptor (Adrb3), ADRB3 (gene 155) (P13945 whole entry, looked up): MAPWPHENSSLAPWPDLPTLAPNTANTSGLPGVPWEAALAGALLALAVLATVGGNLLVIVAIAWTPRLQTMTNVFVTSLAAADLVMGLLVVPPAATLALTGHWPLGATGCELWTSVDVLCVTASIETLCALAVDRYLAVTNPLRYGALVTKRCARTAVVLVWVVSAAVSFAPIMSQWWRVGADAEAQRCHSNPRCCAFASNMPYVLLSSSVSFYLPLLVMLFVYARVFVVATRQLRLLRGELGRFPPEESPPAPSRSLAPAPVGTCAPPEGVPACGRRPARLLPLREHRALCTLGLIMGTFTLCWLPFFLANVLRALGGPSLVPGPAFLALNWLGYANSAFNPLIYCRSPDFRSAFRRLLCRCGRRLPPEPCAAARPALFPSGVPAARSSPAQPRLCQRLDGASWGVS
structure (smiles),measurement,setting,value
CCc1cccc(CC)c1NC(=O)C(=O)O,outcome,[1],inactive
CN(C)c1ccc(C(=C2C=CC(=[N+](C)C)C=C2)c2ccccc2)cc1,AC50,[2],15 µM (active) and 12.5 µM (active)
same,outcome,[3],inactive
same,AC50,[1],2.97 µM (active) and 3.18 µM (active)
C=CC(C)(CCC=C(C)C)OC(C)=O (centres undefined),AC50,[2],46.5 µM (active)
CN(C)CCOC(c1ccccc1)c1ccccc1,AC50,[4],0.101 µM (active)
same,AC50,[5],0.574 µM (active)
same,AC50,[2],13 µM (active)
C/C=C/C(=O)C1=C(C)CCCC1(C)C,outcome,[1],inactive
CC(C)(C)c1ccc(O)c(O)c1,outcome,[6],inactive
same,AC50,[1],25 µM (active)
NC(=NCCCCCCN=C(N)/N=C(\N)Nc1ccc(Cl)cc1)/N=C(\N)Nc1ccc(Cl)cc1,AC50,[1],0.618 µM (active)
CS(=O)(=O)c1ccc([C@@H](CC2CCCC2)C(=O)Nc2cnccn2)cc1Cl,outcome,[6],inactive
same,outcome,[7],inactive
CCCCc1oc2ccccc2c1C(=O)c1cc(I)c(OCCN(CC)CC)c(I)c1,AC50,[8],13.7 µM (active)
same,AC50,[9],7.27 µM (active)
same,outcome,[7],inactive
same,AC50,[10],6.72 µM (active)
same,AC50,[11],18.9 µM (active)
same,AC50,[12],0.59 µM (active)
CCOC(=O)CN[C@@H](C(=O)N1CC[C@H]1C(=O)NCc1ccc(/C(N)=N/O)cc1)C1CCCCC1,outcome,[1],inactive
COc1cc(OC)nc(NC(=O)NS(=O)(=O)Nc2ccccc2C(=O)N(C)C)n1,outcome,[1],inactive
CCCCCCCCCCCCOS(=O)(=O)O,AC50,[13],25 µM (active)
same,AC50,[6],8.99 µM (active)
same,AC50,[8],9.77 µM (active)
same,AC50,[10],25 µM (active)
same,AC50,[14],16.4 µM (active)
same,AC50,[11],25 µM (active)
same,outcome,[15],inactive
same,AC50,[1],37.6 µM (active)
CCCCCCCCC(C)=O,outcome,[1],inactive
O=C1OC2(c3ccccc31)c1cc(I)c(O)c(I)c1Oc1c2cc(I)c(O)c1I,outcome,[2],inactive
same,AC50,[7],6.25 µM (active)
same,AC50,[1],0.594 µM (active)
CCCCCCCCCCCCCCCCCC[N+](C)(C)Cc1ccccc1,AC50,[1],2.22 µM (active)
O=C1c2ccc(O)c(O)c2C(=O)c2c(O)ccc(O)c21,outcome,[1],inactive
Cc1[nH]nc2c1N=C(c1ccccc1Cl)c1cc([N+](=O)[O-])ccc1N2,outcome,[7],inactive
same,outcome,[14],inactive
CC=O,outcome,[1],inactive
O=C(CCCN1CCC(O)(c2ccc(Cl)cc2)CC1)c1ccc(F)cc1,AC50,[4],10.5 µM (active)
same,AC50,[5],5.15 µM (active)
same,outcome,[8],inactive
same,outcome,[16],inactive
Clc1ccc(Nc2nnc(Cc3ccncc3)c3ccccc23)cc1,AC50,[1],16 µM (active)
N=C(N)c1ccc(OCCCCCOc2ccc(C(=N)N)cc2)cc1,outcome,[4],inactive
same,AC50,[13],2.4 µM (active)
same,AC50,[5],0.954 µM (active)
same,outcome,[8],inactive
same,AC50,[2],17.2 µM (active)
same,AC50,[10],3.18 µM (active)
same,AC50,[17],23.2 µM (active)
same,AC50,[18],20.4 µM (active)
same,AC50,[14],7.57 µM (active)
same,AC50,[19],21.9 µM (active)
same,outcome,[20],inactive
same,AC50,[1],12.3 µM (active)
CN(Cc1cnc2nc(N)nc(N)c2n1)c1ccc(C(=O)N[C@@H](CCC(=O)O)C(=O)O)cc1,outcome,[9],inactive
same,outcome,[7],inactive
same,AC50,[3],9.68 µM (active)
same,outcome,[14],inactive
same,outcome,[16],inactive
same,AC50,[20],22 µM (active)
same,AC50,[1],25 µM (active)
CCCCCCCCCCCCCCCC(=O)OC,outcome,[6],inactive
